KAT2A inh: inhibitors of human GCN5L2 histone acetyltransferase; Q92830; GCN5L2 HAT assay, ThioGlo1 CoA-SH fluorescence; Potency, µM (doses to about 58.9 µM), for the others: at the top dose activity change, negative = inhibition, hits mostly inhibitors; hit rate 0.21% among 390,000; AID 504327; further: potency means the concentration at half of the fitted maximal effect
Target sequence (Q92830 whole entry, looked up): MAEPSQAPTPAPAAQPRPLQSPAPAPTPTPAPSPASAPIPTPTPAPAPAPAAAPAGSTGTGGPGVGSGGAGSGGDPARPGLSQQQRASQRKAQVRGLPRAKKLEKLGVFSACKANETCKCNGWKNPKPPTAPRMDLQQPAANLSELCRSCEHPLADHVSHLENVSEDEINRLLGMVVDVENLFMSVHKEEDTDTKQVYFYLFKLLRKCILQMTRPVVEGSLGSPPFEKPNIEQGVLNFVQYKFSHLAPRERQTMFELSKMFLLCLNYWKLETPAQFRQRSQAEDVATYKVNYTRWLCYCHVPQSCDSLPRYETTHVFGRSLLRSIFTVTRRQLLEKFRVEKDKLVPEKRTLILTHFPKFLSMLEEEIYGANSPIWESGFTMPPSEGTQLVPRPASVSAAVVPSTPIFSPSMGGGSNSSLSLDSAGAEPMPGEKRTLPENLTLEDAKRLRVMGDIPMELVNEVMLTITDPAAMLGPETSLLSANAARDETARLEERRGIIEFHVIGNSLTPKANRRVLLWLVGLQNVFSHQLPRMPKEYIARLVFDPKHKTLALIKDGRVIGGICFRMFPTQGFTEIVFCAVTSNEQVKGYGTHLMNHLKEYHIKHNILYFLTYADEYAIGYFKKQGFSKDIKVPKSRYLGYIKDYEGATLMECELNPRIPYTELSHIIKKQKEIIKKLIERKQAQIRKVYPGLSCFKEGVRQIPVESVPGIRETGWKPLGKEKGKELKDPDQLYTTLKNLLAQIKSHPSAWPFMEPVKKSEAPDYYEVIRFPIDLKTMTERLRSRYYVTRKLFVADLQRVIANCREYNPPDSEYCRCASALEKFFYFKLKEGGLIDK
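Titration-based screen in which CoA formation is detected via maleimide probe ThioGlo1 (50uM) turning fluorescent on thiol reaction; substrates H3(1-25) 75uM and acetyl-CoA 70uM, GCN5L2 20nM, 20 min incubation at room temperature.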
Tb PGK inh: inhibitors of T. brucei phosphoglycerate kinase | AID 602233 | P07378 | hit rate 0.043% among 380,000 | Potency, µM (series often up to 57.5 µM), inactives show at the highest dose activity change, negative = inhibition, hits mostly inhibitors | PGK/GAPDH coupled, Kinase-Glo luminescence, 60 min; further: potency means the concentration at half of the fitted maximal effect; nearly all actives have a fitted effect of over 60% in size
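Luminescent ATP detection (Kinase-Glo Plus) follows a 60-minute room-temperature incubation, with wells lacking PGK as controls. Buffer: 100 mM TEA (pH 7.6), 5 mM MgCl2, 0.01% Tween-20. Coupling enzyme GAPDH (100 nM final) supplies unstable 1,3-BPG in-well.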
RGS4 inh: blocks human RGS4-accelerated GTP hydrolysis; P49798; Transcreener GDP fluorescence polarization, RGS4-accelerated GTP hydrolysis; Potency, µM (doses to about 114 µM), inactives show top-dose activity change, negative = inhibition, actives largely listed as inhibitors; hit rate 0.039% among 390,000; AID 504845; further: potency means the concentration at half of the fitted maximal effect; nearly all actives have a fitted effect of over 75% in size
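MLSMR compounds (23 nl, pin-transferred) preincubated 10 min at room temperature with a 500nM (2x) first reagent, then RGS4 at 900nM (2x) plus Transcreener GDP mix added; fluorescence polarization (620/688 nm) read before and after 90 min at 30 °C.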
KCNH2 WT inh: blocks the wildtype human KCNH2 potassium channel; AID 720551; hit rate 0.37% among 340,000; Q12809; activity change, % at 1.84 µM; U2OS, BacMam KCNH2, thallium flux FluxOr; active compounds read low;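 active means maximum activity change below -70%; inconclusive means maximum activity change between -70% and -50%; inactive means maximum activity change above -50%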
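U2OS cells transduced with wild-type KCNH2 virus are loaded with FluxOr dye for 45 min, and thallium flux is measured in kinetic reads before and after stimulation buffer. Rate constants are normalized to DMSO controls.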
Pin1 inhibitor: blocks the human prolyl isomerase Pin1; Q13526; Pin1 FP peptide displacement, HiFluor488, 10 min; Potency, µM (titrated, usually from 115 µM), without a hit: at the highest dose activity, negative = inhibition, actives largely listed as inhibitors; hit rate 0.009% among 390,000; AID 504891; active means well fitted inhibition curve with a large enough effect in the polarisation, with a control signal flat, not every such curve was filed as active; inconclusive means small, poorly fitted or top-dose-only effect, or effect the other way, or a change in a side signal; inactive means no such curve, though single readings can be large or run the other way; the % refers to the polarisation; further: potency means the concentration at half of the fitted maximal effect
KCNH2 3.1 block: KCNH2 3.1 (human) potassium channel inhibition; activity change, % (tested at about 1.8 µM); U2OS KCNH2 3.1, thallium flux FluxOr; active compounds read low; hit rate 0.95% among 340,000;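 active means maximum activity change below -70%; inconclusive means maximum activity change from -70% to -50%; inactive means maximum activity change above -50%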;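 further: thallium influx rate constant from kinetic fluorescence after stimulation buffer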
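Normalized rate constant (relative to positive and negative DMSO controls) derived from a 2 min kinetic fluorescence read after stimulation; U2OS cells expressing the 3.1 isoform via virus at 1.77 x 10^8 /mL.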
Starred values were filed as active, the others as inactive; i = inactive; ? = inconclusive; · = no result shown; ! = a repeat was not active; [ ] = another dose, or the depositor's remark. Rows were chosen to be rich in hits. Some 1.2% of all compounds tested hit in one or more screens of this group. Unless noted, the call rests on the fitted dose curve; in most records, active means well fitted curve in the direction sought with a large enough effect; inconclusive means small, poorly fitted or top-dose-only effect, or another doubt; inactive means no such curve, though single readings can be large; an effect the other way counts as inactive or inconclusive. On the % scale 0 is the no-effect control and ±100 the full control effect.

SMILES	KAT2A inh	Tb PGK inh	RGS4 inh	KCNH2 WT inh	Pin1 inhibitor	KCNH2 3.1 block
CC(NC(=O)c1cccnc1)C(c1cccs1)N1CCN(C)CC1 (configuration not stated)	-3%	5%	18%	3	-6%	-6
NC[C@@H]1O[C@H](OC2[C@@H](CO)O[C@@H](OC3[C@H](O)[C@H](N)C[C@H](N)[C@H]3OC3O[C@H](CO)[C@@H](O)[C@H](O)[C@@H]3N)[C@H]2O)C(N)[C@H](O)[C@@H]1O (some centres not stated)	-1%	·	·	·	·	·
CCCCn1c(=N)n(CCOc2ccc(C)cc2)c2ccccc21	1%	15%	12%	-128*	-3%	-111*
CCOC(=O)c1c(C)[nH]c(C)c1S(=O)(=O)NCC1CCN(Cc2cccc(Cl)c2)CC1	-10%	i	6%	-4	2%	-121*
Cc1cc(C)nc(NS(=O)(=O)c2ccc(NS(=O)(=O)c3ccsc3)cc2)n1	?	-5%	-1%	3	-1%	-89*
NCCCCCCCCCCNCCCN	-6%	·	·	·	·	·
O=C(O)C(c1ccccc1)N1C(=O)/C(=C\c2ccc(-c3ccc(Br)cc3)o2)SC1=S (configuration not stated)	?	1%	?	-12	?	17
O=C(Cn1cncn1)NCCC(c1ccccc1)c1ccccc1	-22%	0%	21%	-1	-2%	13
CCC(NC(=O)c1ccc2nc(Cc3ccc(OC)cc3)oc2c1)c1ccncc1 (configuration not stated)	-3%	i	-51%	12	-1%	-105*
CCC(=O)c1ccc2c(c1)N(CCCN1CCN(CCO)CC1)c1ccccc1S2	-23%	·	·	·	·	·
Clc1ccc(-c2csc(N/N=C/c3cccnc3)n2)c(Cl)c1	-4%	-1%	-6%	?	?	-112*
Cc1cc(-c2cc(-c3ccc(Cl)cc3)on2)nc(NC2CCCC2)n1	17%	8%	33%	-5	-2%	-4
CCN1CCC(N2CCN(c3ccc(Cl)cc3)CC2)CC1	-10%	-2%	-21%	16	-1%	16
CCOc1cc(S(=O)(=O)N2CCN(c3ccc(F)cc3)CC2)c(OCC)cc1-n1cnnn1	-13%	-3%	6%	-76*	-2%	-79*
COc1cc(OC)cc(C(=O)Nc2ccc(-c3nc4cc(C(C)C)ccc4o3)cc2)c1	-14%	1%	-17%	·	?	·
CCCCCn1c(=N)n(CC(O)COc2ccccc2OC)c2ccccc21 (configuration not stated)	-3%	-9%	3%	-85*	-3%	-107*!
COc1cc(N)c(Cl)cc1C(=O)CCC1CCN(CCNS(C)(=O)=O)CC1	?	·	38µM*!	·	·	·
O=C1c2[nH]nc(-c3ccccc3O)c2C(c2ccc(F)cc2)N1CC1CCCO1 (configuration not stated)	-1%	0%	7%	4	-6%	-1
CCCCN(CCCC)CC(O)COc1ccccc1C(=O)Nc1ccccc1 (configuration not stated)	13%	-1%	19%	22	-4%	-74*
COc1ccc(-c2nnc(SCC(=O)Nc3cccc(C(F)(F)F)c3)nc2-c2ccc(OC)cc2)cc1	-1%	6%	22%	·	91%	·
COc1cc(CCCN2C(=S)NC[C@@H]2Cc2ccccc2)cc(OC)c1OC	-1%	-4%	-22%	1	-1%	-9
CC[n+]1ccc(C[n+]2ccccc2)c2ccccc21	28µM*	i	?	16	?	1
Nc1ccc2c(c1)[nH]c(=O)c1ccccc12	·	1%	?	-12	7%	-196*
CCNCCC(CCC(C)C)c1ccc2c(c1)OCO2 (configuration not stated)	-2%	-4%	-23%	-79*	-12%	-99*
O=C(Nc1ccc(Cl)c(Cl)c1)Nc1ccc(N2CCCC2)c(S(=O)(=O)Nc2ccccc2Cl)c1	-7%	4%	9%	-11	1%	4
SMILES	KAT2A inh	Tb PGK inh	RGS4 inh	KCNH2 WT inh	Pin1 inhibitor	KCNH2 3.1 block
CCC(=O)O[C@H]1C(O[C@@H]2C(C)[C@H](O[C@H]3C[C@@](C)(OC)C(O)C(C)O3)C(C)C(=O)OC(CC)[C@@](C)(O)C(O)[C@H](C)C(=O)C(C)C[C@]2(C)O)OC(C)CC1N(C)C (some centres not stated)	7.1µM*	·	·	·	·	·
O=S(=O)(c1ccc(Br)cc1)c1nnn2c1nc(NCc1ccc3c(c1)OCO3)c1sccc12	-9%	-5%	?	·	53%	·
COc1ccc(-c2cc(C(=O)Nc3cnn(Cc4ccccc4C)c3)no2)cc1OC	?	-12%	-20%	-248*	-3%	-14
CCCCC[C@H](O)/C=C/C=C\C/C=C\C/C=C\CCCC(=O)O	5%	·	·	·	·	·
COc1ccc(CNC(=O)CN(Cc2ccccc2)C(=O)c2csnn2)cc1	1%	-6%	13%	1	4%	26
Cc1ccc(Oc2ncnc(N)c2[N+](=O)[O-])cc1	0%	2%	6%	3	4%	6
C1CCC(N=C(NC23CC4CC(CC(C4)C2)C3)N2CCOCC2)CC1	-9%	·	7%[56.9 µM]	·	·	·
CC(=O)c1cccc(N(C(=O)c2ccco2)C(C(=O)NC2CCCC2)c2ccncc2)c1 (configuration not stated)	-12%	i	-28%	-115*	-3%	-9
Cc1cc(C)c(CN2CCCC(CNC(=O)c3ccc(F)cc3)C2)c(-n2cccn2)c1 (configuration not stated)	-4%	-9%	30%	-85*	3%	-111*
FC(F)(F)c1cc(CN2CCCC3(CCNCC3)C2)cc(C(F)(F)F)c1	10%	·	·	·	·	·
CC(C)NS(=O)(=O)c1ccc(NC(=S)NC(=O)c2ccc(-c3ccccc3)cc2)cc1	-13%	8%	-31%	1	3%	-75*
O=C(CCNC(=O)c1ccccc1)OCN1C(=O)c2ccccc2C1=O	-7%	0%	-40%	-1	-4%	-73*
COc1cc(C)ccc1OCc1cc(C(=O)NC2CCOCC2)no1	·	4%	·	-9	·	-2
CC(=O)N1CCN(c2cccc(Nc3nn4c(=O)c5ccccc5nc4s3)c2)CC1	·	·	·	·	1%	·
CCc1ccc(C(=O)c2cn(CC(=O)NCCc3ccccc3)c3nc(C)ccc3c2=O)cc1	19%	0%	11%	·	27%	·
C=Cc1ccc(Cn2c(C(=O)O)c(CNCc3ccccc3)c3ccc(OC)cc32)cc1	32µM*	·	-38%	·	0%	·
O=C(NC1CCN(C(=O)Nc2cccc(Cl)c2)CC1)C1CCCCC1	-22%	-1%	10%	-9	6%	-73*
O=C(CCC1CCCCC1)NCCN1C2=NC[C@H](Cc3ccccc3)N2C[C@H]1Cc1ccc(O)cc1	7%	-1%	18%	-20	5%	0
COc1ccc(Cn2ccc3nc(C)c(C(=O)N4CCN(c5cc(C)ccc5C)CC4)cc3c2=O)cc1	-4%	-7%	-18%	·	8%	·
